Assay in all cases: NCI-60 one-dose screen, 48 h (100 = growth as untreated, 0 = no growth, -100 = all killed)
One test concerns DU-145 prostate. To be noted: 10 µM unless noted.
The subject of another test is K-562 leukemia. To be noted: 10 µM unless noted.
The next test relates to MALME-3M melanoma. To be noted: 10 µM unless noted.
The test system of a further test is RXF 393 renal. To be noted: 10 µM unless noted.
For a further test, the system named is SF-268 CNS. To be noted: 10 µM unless noted.
Another test concerns SF-295 CNS. To be noted: 10 µM unless noted.
The test system of another test is SF-539 CNS. To be noted: 10 µM unless noted.
In a further test the test system is UACC-257 melanoma. To be noted: 10 µM unless noted.
The test system of the next test is M14 melanoma. To be noted: 10 µM unless noted.
A further test deals with HCT-15 colon. To be noted: 10 µM unless noted.
The test system of another test is HT29 colon. To be noted: 10 µM unless noted.
The subject of another test is SNB-75 CNS. To be noted: 10 µM unless noted.
For a further test, the system named is SNB-19 CNS. To be noted: 10 µM unless noted.
Another test has as its system U251 CNS. To be noted: 10 µM unless noted.
Another test deals with PC-3 prostate. To be noted: 10 µM unless noted.
The test system of a further test is SK-MEL-5 melanoma. To be noted: 10 µM unless noted.
Another test relates to UACC-62 melanoma. To be noted: 10 µM unless noted.
The test system of a further test is LOX IMVI melanoma. To be noted: 10 µM.
A further test relates to SK-MEL-28 melanoma. To be noted: 10 µM unless noted.
The subject of the next test is MDA-MB-231 breast. To be noted: 10 µM unless noted.

Structures are written as SMILES. Compounds without any hit were thinned out: in the full panel of roughly 83,000, 20% have a hit.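 Interpretation: 100, growth as untreated; towards 0, rising growth inhibition; 0, no net growth; 0 to -100, cell death. Compounds scoring below 10 were considered active.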 A number with no mark means an inactive call. Activity calls are given as the source filed them.

In the case of `Oc1c(Cl)cc(Cl)cc1C=NCC1CCC(CN=Cc2cc(Cl)cc(Cl)c2O)CC1` (configuration not stated), the growth with DU-145 prostate is 104%; in the test with K-562 leukemia it was 66.8%; in the test with MALME-3M melanoma it was 89.6%; with RXF 393 renal it was 90.9%; with SF-268 CNS, 70.9%; in the test with SF-295 CNS, 98%. Moreover, the growth in the test on SF-539 CNS was 89.3%; in the test with UACC-257 melanoma, 111%; in the test on M14 melanoma, 90.4%; in the test on HCT-15 colon it was 84.9%; in the test on HT29 colon, 103%; in the test with SNB-75 CNS, 66.9%. Further, the growth is 79.8% in the test with SNB-19 CNS; 83% in the test on U251 CNS; 77.6% with PC-3 prostate; 94.4% in the test with SK-MEL-5 melanoma; 97.7% in the test on UACC-62 melanoma; 69.6% in the test with LOX IMVI melanoma. For the same molecule, the growth with SK-MEL-28 melanoma was 89.2%.
As to `CCC[CH2][Sn]1([CH2]CCC)[O]C2C(CO)OC(n3ccc(N)nc3=O)C2[O]1` (configuration not stated), the growth in the test on DU-145 prostate was 2.15% (active); in the test on K-562 leukemia, -17.7% (active); with MALME-3M melanoma, -71.7% (active); in the test on MDA-MB-231 breast, -68.8% (active); in the test on SF-268 CNS, -89.2% (active); in the test with SF-539 CNS, -64.2% (active). Further, the growth was -87.3% (active) in the test on UACC-257 melanoma; -47.2% (active) in the test with M14 melanoma; -59.3% (active) in the test with HCT-15 colon; -69.8% (active) with HT29 colon; -21.2% (active) in the test on SNB-75 CNS; 28.4% with SNB-19 CNS. Also, the growth in the test with PC-3 prostate is -11.3% (active); with SK-MEL-5 melanoma, -72.1% (active); in the test with UACC-62 melanoma, -89% (active); in the test on LOX IMVI melanoma, -57% (active).
In the case of `Cc1ccc(Nc2ccc(O)c3c2C(=O)c2c(O)ccc(Nc4ccc(C)cc4)c2C3=O)cc1`, the growth in the test with DU-145 prostate is 124%; with K-562 leukemia, 115%; in the test on MALME-3M melanoma, 102%; in the test on MDA-MB-231 breast, 110%; with SF-268 CNS, 114%; in the test with SF-295 CNS, 104%. Moreover, the growth is 96.3% with SF-539 CNS; 95% with UACC-257 melanoma; 102% in the test with M14 melanoma; 94.8% in the test with HCT-15 colon; 106% in the test on HT29 colon; 99.4% in the test with SNB-75 CNS. The growth in the test with SNB-19 CNS was 91.6%; with U251 CNS, 99.8%; in the test on PC-3 prostate, 90.7%; with SK-MEL-5 melanoma, 91.7%; with UACC-62 melanoma, 105%; in the test with LOX IMVI melanoma, 96.9%. For the same molecule, the growth in the test on SK-MEL-28 melanoma was 112%.
`CCCCCCCCCCCC[N+]1(CCCCCCCCCCCC)CCCC(C)C1` (configuration not stated): the growth was -83.8% (active) with DU-145 prostate; -79.1% (active) with K-562 leukemia; -75.1% (active) with MALME-3M melanoma; -82.6% (active) in the test with MDA-MB-231 breast; -87.7% (active) in the test with SF-268 CNS; -77.1% (active) with SF-295 CNS. Further, the growth in the test on SF-539 CNS is -99.6% (active); with UACC-257 melanoma it was -96.2% (active); with M14 melanoma it was -97.3% (active); in the test on HCT-15 colon it was -55.6% (active); with HT29 colon, -91.8% (active); with SNB-75 CNS, -88.3% (active). In addition, the growth in the test on SNB-19 CNS was -96.5% (active); in the test on U251 CNS, -61% (active); with PC-3 prostate it was -93.7% (active); with SK-MEL-5 melanoma, -100% (active); with UACC-62 melanoma it was -77.9% (active); in the test with LOX IMVI melanoma it was -80% (active). Moreover, in the test with SK-MEL-28 melanoma, the growth is -91.2% (active).
Turning to `CCCCCCCCCCCCN1C(C)=CS/C1=C\C=C\c1scc(C)[n+]1CCCCCCCCCCCC`, the growth is 43% in the test with DU-145 prostate; 4.52% (active) in the test on K-562 leukemia; 29.9% in the test on MALME-3M melanoma; 20.2% in the test with MDA-MB-231 breast; 40.3% in the test on SF-268 CNS; -21.5% (active) in the test with SF-295 CNS. Also, the growth is 44.4% with SF-539 CNS; -14.2% (active) in the test with UACC-257 melanoma; 30.5% in the test on M14 melanoma; 56.6% in the test on HCT-15 colon; 11% with HT29 colon; 34.3% in the test on SNB-75 CNS. Besides, the growth in the test on SNB-19 CNS is 40.2%; in the test on PC-3 prostate, 3.86% (active); in the test with SK-MEL-5 melanoma it was -83.9% (active); with UACC-62 melanoma, 5.41% (active); in the test with LOX IMVI melanoma it was 25.9%; with SK-MEL-28 melanoma, 47.2%.
With `O=C1CSC(=S)N1Cc1cccnc1`, the growth is 25% with DU-145 prostate; 7.08% (active) in the test with K-562 leukemia; 102% in the test with MALME-3M melanoma; 106% in the test on MDA-MB-231 breast; 107% in the test with SF-268 CNS; 120% with SF-295 CNS. Further, the growth is 93.6% in the test with SF-539 CNS; 59.5% with UACC-257 melanoma; 85.1% in the test on M14 melanoma; 58.3% in the test with HCT-15 colon; 83.3% with SNB-75 CNS; 110% in the test with SNB-19 CNS. The growth is 85.1% with PC-3 prostate; 99.8% in the test with SK-MEL-5 melanoma; 87.6% with UACC-62 melanoma; 17.5% with LOX IMVI melanoma; 92.1% in the test on SK-MEL-28 melanoma.
Turning to `Oc1ccc(Cl)cc1C(c1cc(Cl)ccc1O)C(Cl)(Cl)Cl`, the growth in the test with DU-145 prostate is -47.8% (active); in the test on K-562 leukemia, 4.51% (active); in the test with MALME-3M melanoma, 11.9%; in the test with MDA-MB-231 breast, -63.6% (active); in the test with SF-268 CNS, 20.2%; in the test with SF-295 CNS, 10.1%. Also, the growth with SF-539 CNS is 31.4%; in the test with UACC-257 melanoma it was 72.1%; with M14 melanoma, 0.872% (active); with HCT-15 colon, 3.95% (active); in the test on HT29 colon, 4.03% (active); in the test on SNB-75 CNS, 4.39% (active). Further, the growth in the test on SNB-19 CNS is 24%; with U251 CNS, 11.8%; with PC-3 prostate, 6.26% (active); with SK-MEL-5 melanoma, 29.1%; with LOX IMVI melanoma, -62.8% (active); with SK-MEL-28 melanoma, 38.8%.
Take `COC(=O)c1ccc(=O)c2nc3/c(=C/O)c(O)cc(=O)c3[nH]c12`: the growth was 29.5% in the test on DU-145 prostate; 7.14% (active) with K-562 leukemia; 1.52% (active) in the test with MALME-3M melanoma; 45.3% in the test on MDA-MB-231 breast; 14.5% in the test on SF-268 CNS; 6.32% (active) in the test on SF-295 CNS. In addition, the growth was 12.6% with SF-539 CNS; 5.98% (active) with UACC-257 melanoma; 26.8% in the test with M14 melanoma; 10.1% with HCT-15 colon; 29.4% in the test with HT29 colon; 12.6% in the test with SNB-75 CNS. For the same molecule, the growth with SNB-19 CNS is 11.6%; in the test on U251 CNS, 7.56% (active); with PC-3 prostate it was 30.5%; in the test with SK-MEL-5 melanoma, 22%; in the test with UACC-62 melanoma, -3.09% (active); in the test with LOX IMVI melanoma, 19%. In the test on SK-MEL-28 melanoma, the growth is 34.2%.
For the molecule `COC(=O)c1cc([N+](=O)[O-])cc([N+](=O)[O-])c1Cl`, the growth in the test on DU-145 prostate is 66.1%; in the test with K-562 leukemia, 15.2%; with MALME-3M melanoma it was 49.5%; in the test with MDA-MB-231 breast, 105%; in the test on RXF 393 renal it was 91.4%; with SF-295 CNS, 101%. Moreover, the growth was 102% in the test on SF-539 CNS; 70.4% in the test with UACC-257 melanoma; 20.5% in the test with M14 melanoma; -4.09% (active) with HCT-15 colon; -85.2% (active) in the test with HT29 colon; 90.4% in the test on SNB-75 CNS. Moreover, the growth with SNB-19 CNS was 104%; in the test with PC-3 prostate, 97%; in the test with UACC-62 melanoma, 90.6%; in the test on LOX IMVI melanoma, 57.7%; in the test with SK-MEL-28 melanoma, 108%.

These data come from PubChem BioAssay (NCI).
